In PubChem BioAssay (NCI):
Where “and” joins values, the source holds several entries; their conditions need not be identical. Equal entries are not always repeated. Compounds without any hit were thinned out: in the full panel of roughly 83,000, 20% have a hit.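 A percent growth of 40 corresponds to 60% growth inhibition; 0 means no net growth; -100 means all cells died. Active threshold: below 10.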 Calls of active or inactive are those of the source.

Assays:
Test in all cases: NCI-60 one-dose screen, 48 h (100 = growth as untreated, 0 = no growth, -100 = all killed)
Details in all cases: 10 µM unless noted
T-47D breast = system: T-47D breast
BT-549 breast = system: BT-549 breast
MDA-MB-435 melanoma = system: MDA-MB-435 melanoma
SW-620 colon = system: SW-620 colon
MCF7 breast = system: MCF7 breast
HCT-116 colon = system: HCT-116 colon
HCC-2998 colon = system: HCC-2998 colon
KM12 colon = system: KM12 colon

Measured: growth

C[N+](C)(C)CN1C(=O)c2ccccc2C1=O
inactive: T-47D breast 96.5% | BT-549 breast 98.6% | MDA-MB-435 melanoma 97.6% | SW-620 colon 107% | MCF7 breast 92.7% | HCT-116 colon 104% | HCC-2998 colon 108% | KM12 colon 111%

CN(C)CCCNC1=C(Cl)C(=O)c2ccccc2C1=O
47.2% (inactive) and 4.88% (active): HCT-116 colon
inactive: T-47D breast 65.3% and 32% | BT-549 breast 96.8% and 93% | KM12 colon 83.3% and 40.7%
45.4% (inactive) and 5.05% (active): MCF7 breast
active: MDA-MB-435 melanoma -88.6% and -88.2% | SW-620 colon -63% and -57.8% | HCC-2998 colon -0.125% and -63.6%

Cc1cccc(/C=C\C(=O)c2ccccc2)c1
inactive: T-47D breast 93.8% and 93.5% | BT-549 breast 90.5% | MDA-MB-435 melanoma 98.4% and 88.5% | SW-620 colon 84.6% and 62.2% | MCF7 breast 43.4% and 82.6% | HCT-116 colon 56.9% | HCC-2998 colon 97% and 103% | KM12 colon 85.6% and 62.7%

OCc1ccccn1
inactive: T-47D breast 107% | BT-549 breast 103% | MDA-MB-435 melanoma 103% | SW-620 colon 104% | MCF7 breast 95.3% | HCT-116 colon 104% | HCC-2998 colon 109% | KM12 colon 110%

NC(=S)N/N=C(\c1ccc(Br)cc1)C1CC1
active: HCT-116 colon 7.26% and 2.42%
inactive: T-47D breast 70.1% and 36.2% | BT-549 breast 99.6% and 106% | MDA-MB-435 melanoma 92% and 91.9% | SW-620 colon 79.7% and 71.1% | MCF7 breast 24.4% and 20.6% | HCC-2998 colon 97.2% and 93.9% | KM12 colon 101% and 108%

O=C(Nc1ccc([N+](=O)[O-])cc1Cl)c1cc(Cl)ccc1O
active: T-47D breast -7.5% and 3.54% | BT-549 breast -35.7% and -74.7% | MDA-MB-435 melanoma -20% and -17.3% | SW-620 colon 0.797% and 1.64% | MCF7 breast 3.12% | HCT-116 colon -45.4% and -78.2% | HCC-2998 colon -23.1% and -28.9% | KM12 colon -58.1% and -25.8%

C/C(=N\NC(=O)c1ccncc1)c1ccccc1O
inactive: T-47D breast 30.8% and 24.3% | BT-549 breast 52% and 20.7% | MDA-MB-435 melanoma 50.5% and 57.5% | SW-620 colon 34.2% and 42.3% | MCF7 breast 13.2% and 13.4% | HCC-2998 colon 25% and 32.1% | KM12 colon 31.9% and 34.4%
active: HCT-116 colon 5.77% and 2.15%

CC(C)Cc1ccc(C(C)C(=O)NCc2ccc(Cn3c(=O)sn(CCCI)c3=O)cc2)cc1 (stereo not given)
93% (inactive) and -72.6% (active): MDA-MB-435 melanoma
82% (inactive) and -72.9% (active): HCT-116 colon
99.2% (inactive) and -36.7% (active): KM12 colon
89.9% (inactive) and -81.9% (active): BT-549 breast
31.7% (inactive) and -61.4% (active): MCF7 breast
active: T-47D breast -49.3%
66.5% (inactive) and -63.2% (active): SW-620 colon

Oc1ccccc1/C=N\NC(=S)N/N=C/c1ccccc1O
inactive: T-47D breast 48.4% and 51.6% | BT-549 breast 47.3% and 49.8% | MDA-MB-435 melanoma 56.3% and 44.2% | SW-620 colon 47.5% and 50.7% | MCF7 breast 25.6% and 26.8% | HCT-116 colon 28% and 22.9% | HCC-2998 colon 33.8% and 49.7% | KM12 colon 39% and 28.2%

COc1ccccc1/C=N\N=C(N/N=C/c1ccccc1OC)N/N=C/c1ccccc1OC
23.8% (inactive) and 6.76% (active): MCF7 breast
inactive: T-47D breast 61.9% and 27% | BT-549 breast 80.8% and 39.1% | MDA-MB-435 melanoma 61.9% and 30.2% | SW-620 colon 60.8% and 20.1% | HCT-116 colon 39.5% and 14% | HCC-2998 colon 33.7% and 26.8% | KM12 colon 43.1% and 15.6%

O=C(CN1CCOCC1)N1CCOCC1
inactive: T-47D breast 110% and 101% | BT-549 breast 96.9% | MDA-MB-435 melanoma 116% and 101% | SW-620 colon 105% and 109% | MCF7 breast 110% and 105% | HCT-116 colon 104% and 107% | HCC-2998 colon 104% and 105% | KM12 colon 110% and 106%

Cc1nn(-c2ccccc2)nc1C(=O)Nc1ccccc1C(=O)NCC1CC1
inactive: T-47D breast 76.8% and 28.7% | BT-549 breast 123% and 84.8% | MDA-MB-435 melanoma 102% and 85.9% | SW-620 colon 104% and 68.7% | MCF7 breast 81.1% and 56.5% | HCC-2998 colon 102% and 116% | KM12 colon 117% and 93.9%
63.9% (inactive) and -13.4% (active): HCT-116 colon

CCCCOc1cc(C(=O)NCCN(CC)CC)c2ccccc2n1
inactive: T-47D breast 82.9% and 92.4% | BT-549 breast 93.4% and 98.5% | MDA-MB-435 melanoma 88.9% and 98.1% | SW-620 colon 105% and 97.7% | MCF7 breast 93.3% and 95% | HCT-116 colon 91% and 105% | HCC-2998 colon 96% and 92.2% | KM12 colon 101% and 110%

Oc1ccccc1C=NCC1CCC(CN=Cc2ccccc2O)CC1 (stereo not given)
inactive: T-47D breast 96.9% | BT-549 breast 113% | MDA-MB-435 melanoma 104% | SW-620 colon 47.4% | MCF7 breast 66% | HCT-116 colon 52.8% | HCC-2998 colon 101% | KM12 colon 107%

Cn1cc(-c2cc3c(Nc4ccc(CC(=O)Nc5cc(C(C)(C)C)on5)cc4)ncnc3[nH]2)cn1
active: T-47D breast -1.6% and -13.9% | BT-549 breast -15% and -15.8% | MDA-MB-435 melanoma -42.3% and -0.328% | SW-620 colon -7.24% and 1.5% | MCF7 breast 4.99% and 7.91% | HCT-116 colon 0.379% and 1.42% | HCC-2998 colon -10.8% and -2.61% | KM12 colon -20.7% and 3.37%

N#C/C(=C/c1c(O)ccc2ccccc12)C(N)=O
inactive: T-47D breast 87.5% | BT-549 breast 93.7% | MDA-MB-435 melanoma 104% | SW-620 colon 94.6% | MCF7 breast 95.1% | HCT-116 colon 101% | KM12 colon 93.8%

CCOc1ccc2nc3cc(N)ccc3c(N)c2c1
35.7% (inactive) and -3.05% (active): BT-549 breast
inactive: MDA-MB-435 melanoma 91.7% and 98.2% | SW-620 colon 46.1% and 50% | MCF7 breast 16.8% | HCT-116 colon 46.4% and 29.6% | HCC-2998 colon 45.3% and 46.1% | KM12 colon 45.1% and 31.5%
active: T-47D breast 7.14% and -4.55%

CC(=O)c1ccccc1O
inactive: T-47D breast 107% and 81.2% and 103% | BT-549 breast 95.9% and 110% and 91.1% | MDA-MB-435 melanoma 105% and 111% and 109% | SW-620 colon 103% and 105% and 113% | MCF7 breast 102% and 94% and 101% | HCT-116 colon 97.8% and 92.6% and 101% | HCC-2998 colon 99.7% and 102% and 97.2% | KM12 colon 103% and 100% and 110%

O=C(Oc1cccc(OC(=O)c2ccccc2)c1)c1ccccc1
inactive: T-47D breast 102% | BT-549 breast 112% and 90.8% | MDA-MB-435 melanoma 113% and 99.8% | SW-620 colon 85.8% and 103% | MCF7 breast 78.7% and 107% | HCT-116 colon 89.2% and 93.9% | HCC-2998 colon 96.3% and 102% | KM12 colon 87.9%
